Laboratory results as given in PubChem BioAssay (NCI).
About 83,000 compounds went through this panel and 20% of them were active in at least one assay; those are over-represented in the sample as a whole.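 The endpoint reported here, percent growth, reads 100 for growth as untreated, 0 for no net growth and -100 for all cells dead.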 Calls of active or inactive are those of the source. How the source made its calls: active means growth percent below 10; inactive means the rest.

Tests used:
Assay in all cases: NCI-60 one-dose screen, 48 h (100 = growth as untreated, 0 = no growth, -100 = all killed)
Details in all cases: 10 µM unless noted
NCI-H23 lung = test system: NCI-H23 lung
NCI-H226 lung = test system: NCI-H226 lung
NCI-H322M lung = test system: NCI-H322M lung
HOP-62 NSCLC = test system: HOP-62 NSCLC
NCI-H460 lung = test system: NCI-H460 lung
HOP-92 NSCLC = test system: HOP-92 NSCLC
NCI-H522 lung = test system: NCI-H522 lung
A549/ATCC NSCLC = test system: A549/ATCC NSCLC
786-0 renal = test system: 786-0 renal
COLO 205 colon = test system: COLO 205 colon

Measured: growth

Cc1cc2cc3cc(C)c(N)cc3[n+](C)c2cc1N
active: NCI-H23 lung 0.672% | NCI-H460 lung -14.5% | HOP-92 NSCLC -11.9% | NCI-H522 lung -4.5% | A549/ATCC NSCLC 3.82% | COLO 205 colon -46.5%
inactive: NCI-H226 lung 30.9% | NCI-H322M lung 28.4% | HOP-62 NSCLC 19.3% | 786-0 renal 14.7%

C/C(=C(/c1ccccc1)c1ccc(OCC(O)CNCCN2CCOCC2)cc1)c1ccccc1 (stereo not given)
active: COLO 205 colon -64.5%
inactive: NCI-H23 lung 83.2% | NCI-H226 lung 96.1% | NCI-H322M lung 72.7% | HOP-62 NSCLC 54.9% | NCI-H460 lung 17.6% | HOP-92 NSCLC 59.1% | NCI-H522 lung 44.6% | A549/ATCC NSCLC 70.8% | 786-0 renal 97.6%

COc1cc(C2CC(c3cccc(Nc4ccncc4)c3)=NN2c2ccc(Cl)cc2)cc(OC)c1OC (stereo not given)
inactive: NCI-H23 lung 79.9% | NCI-H226 lung 84.3% | NCI-H322M lung 65.1% | HOP-92 NSCLC 25.1% | A549/ATCC NSCLC 26.1% | 786-0 renal 104%
active: HOP-62 NSCLC -44.4% | NCI-H460 lung -73.8% | NCI-H522 lung -46.1% | COLO 205 colon -63.1%

COc1ccc(-c2ncc(-c3ccccc3)[nH]2)cc1OC
active: 786-0 renal -10.5%
inactive: NCI-H23 lung 101% | NCI-H226 lung 100% | NCI-H322M lung 218% | HOP-62 NSCLC 112% | NCI-H460 lung 112% | HOP-92 NSCLC 93% | NCI-H522 lung 108% | A549/ATCC NSCLC 110% | COLO 205 colon 145%

CC(=O)O[C@]1(C(C)=O)CC[C@H]2[C@@H]3C=C(Cl)C4=CC(=O)CC[C@]4(C)[C@H]3CC[C@@]21C
inactive: NCI-H23 lung 114% | NCI-H226 lung 94.4% | NCI-H322M lung 106% | HOP-62 NSCLC 106% | NCI-H460 lung 105% | HOP-92 NSCLC 96.7% | NCI-H522 lung 72.2% | A549/ATCC NSCLC 91.5% | 786-0 renal 99.4% | COLO 205 colon 133%

COc1ccc(C(=O)c2cc3c(N)c(C(=O)Nc4cccc5ccccc45)sc3nc2C)cc1
inactive: NCI-H23 lung 30.7% | NCI-H226 lung 47.4% | NCI-H322M lung 51.4% | HOP-62 NSCLC 30.2% | HOP-92 NSCLC 44.5% | A549/ATCC NSCLC 17.6% | 786-0 renal 31.6%
active: NCI-H460 lung 3.06% | NCI-H522 lung -28.8% | COLO 205 colon -37.7%

O=c1nc2n(nc1/C=C/c1ccco1)CC(c1ccc(Cl)cc1)=NN2
inactive: NCI-H23 lung 93% | NCI-H226 lung 100% | NCI-H322M lung 84.2% | HOP-62 NSCLC 82.9% | NCI-H460 lung 108% | HOP-92 NSCLC 87.6% | NCI-H522 lung 79.4% | A549/ATCC NSCLC 104% | 786-0 renal 95.7% | COLO 205 colon 110%

N#Cc1cc(-c2nc3ccccc3s2)c(=O)n(NS(=O)(=O)c2ccc(Cl)cc2)c1N
inactive: NCI-H23 lung 94.9% | NCI-H226 lung 80.8% | NCI-H322M lung 102% | HOP-62 NSCLC 89.6% | NCI-H460 lung 105% | HOP-92 NSCLC 98.6% | NCI-H522 lung 96.3% | A549/ATCC NSCLC 117% | 786-0 renal 105% | COLO 205 colon 122%

CCOC(=O)N1CCN(CCCCl)CC1
inactive: NCI-H23 lung 103% | NCI-H226 lung 102% | NCI-H322M lung 101% | HOP-62 NSCLC 109% | NCI-H460 lung 105% | HOP-92 NSCLC 95% | NCI-H522 lung 95.4% | A549/ATCC NSCLC 94.8% | 786-0 renal 98.4% | COLO 205 colon 113%

Cc1ccc(C(=O)Nc2ccccc2C(=O)N/N=C(\c2ccccc2)c2ccccn2)cc1
inactive: NCI-H23 lung 32.6% | NCI-H226 lung 30.3% | NCI-H322M lung 33.4% | HOP-62 NSCLC 14.5% | HOP-92 NSCLC 52.7% | NCI-H522 lung 24.1% | A549/ATCC NSCLC 17.2% | COLO 205 colon 14.1%
active: NCI-H460 lung 5.43% | 786-0 renal -17.1%

COC(=O)C(c1ccccc1)C(CC(=O)c1ccccc1)c1ccccc1 (stereo not given)
inactive: NCI-H23 lung 78.3% | NCI-H226 lung 75.1% | NCI-H322M lung 75.6% | HOP-62 NSCLC 91.4% | NCI-H460 lung 109% | HOP-92 NSCLC 62.6% | NCI-H522 lung 61.9% | A549/ATCC NSCLC 95.4% | 786-0 renal 106% | COLO 205 colon 105%

CCC1(CC)NC(=O)c2c(c3ccc(Cl)c(Cl)c3n2C)C1C#N (stereo not given)
inactive: NCI-H23 lung 93% | NCI-H226 lung 95.6% | NCI-H322M lung 103% | HOP-62 NSCLC 81.2% | NCI-H460 lung 98.7% | HOP-92 NSCLC 62.1% | NCI-H522 lung 86.5% | A549/ATCC NSCLC 88.6% | 786-0 renal 94.3% | COLO 205 colon 80.1%

COc1cc2nc(Cc3ccc(C)cc3)[nH]c(=O)c2cc1OC
inactive: NCI-H23 lung 105% | NCI-H226 lung 95.9% | NCI-H322M lung 236% | HOP-62 NSCLC 104% | NCI-H460 lung 107% | HOP-92 NSCLC 69.1% | NCI-H522 lung 92.8% | A549/ATCC NSCLC 49.3% | 786-0 renal 103% | COLO 205 colon 123%

NC(=O)c1ccc[n+](CC(=O)N2CCN(c3cc4c(cc3F)c(=O)c(C(=O)O)cn4C3CC3)CC2)c1
active: NCI-H522 lung -73.1%
inactive: NCI-H23 lung 92.4% | NCI-H226 lung 97.3% | NCI-H322M lung 104% | HOP-62 NSCLC 111% | NCI-H460 lung 101% | HOP-92 NSCLC 133% | A549/ATCC NSCLC 104% | 786-0 renal 74.6% | COLO 205 colon 63.1%

CC1(C)CN(Cc2ccccc2)CCN1Cc1ccccc1
inactive: NCI-H23 lung 104% | NCI-H226 lung 95% | NCI-H322M lung 103% | HOP-62 NSCLC 108% | NCI-H460 lung 106% | HOP-92 NSCLC 96.3% | NCI-H522 lung 91.8% | A549/ATCC NSCLC 89.5% | 786-0 renal 99.6% | COLO 205 colon 112%

CC(=O)c1c(-c2ccc(OC(F)(F)F)cc2)nc2ccccn12
inactive: NCI-H23 lung 95.4% | NCI-H226 lung 91% | NCI-H322M lung 90.4% | HOP-62 NSCLC 88.9% | NCI-H460 lung 103% | HOP-92 NSCLC 91% | NCI-H522 lung 51.5% | A549/ATCC NSCLC 62.8% | 786-0 renal 99% | COLO 205 colon 95.8%

CCCCCCc1nc2nc(Cl)c(Cl)nc2[nH]1
inactive: NCI-H23 lung 34.8% | NCI-H226 lung 63.2% | NCI-H322M lung 96% | HOP-62 NSCLC 88.1% | NCI-H460 lung 52.7% | NCI-H522 lung 32.6% | A549/ATCC NSCLC 53.2% | 786-0 renal 65.8% | COLO 205 colon 102%
active: HOP-92 NSCLC -13.8%

COc1ccc(C2=C(c3ccccc3)c3ccc(OC(C)=O)cc3OC2(C)C)cc1
inactive: NCI-H23 lung 79.8% | NCI-H226 lung 86.3% | NCI-H322M lung 102% | HOP-62 NSCLC 107% | NCI-H460 lung 84.8% | HOP-92 NSCLC 81.1% | NCI-H522 lung 88.8% | A549/ATCC NSCLC 87.7% | 786-0 renal 101% | COLO 205 colon 108%

COc1cc(OC)cc(C2C3=C(COC3=O)Nc3cc(OC)ccc32)c1 (stereo not given)
active: NCI-H226 lung -3.11% | NCI-H460 lung 4.2% | NCI-H522 lung -40.5% | COLO 205 colon -74.1%
inactive: NCI-H23 lung 12.1% | NCI-H322M lung 50.5% | HOP-62 NSCLC 22% | HOP-92 NSCLC 52.6% | A549/ATCC NSCLC 16.6% | 786-0 renal 11%

CC(=O)c1cccc(NS(=O)(=O)c2cccc(C(=O)Nc3ccc(Br)cc3)c2)c1
inactive: NCI-H23 lung 29.4% [25 µM] | NCI-H226 lung 49.3% [25 µM] | NCI-H322M lung 73.4% [25 µM] | HOP-62 NSCLC 68.9% [25 µM] | NCI-H460 lung 63.4% [25 µM] | HOP-92 NSCLC 33.9% [25 µM] | NCI-H522 lung 48.8% [25 µM] | A549/ATCC NSCLC 58% [25 µM] | 786-0 renal 56.2% [25 µM] | COLO 205 colon 61% [25 µM]

CCNC(=S)NNC(=O)c1cc2ccc1CCc1ccc(cc1)CC2
inactive: NCI-H23 lung 97.7% | NCI-H226 lung 106% | NCI-H322M lung 95.1% | HOP-62 NSCLC 101% | NCI-H460 lung 103% | HOP-92 NSCLC 97.2% | NCI-H522 lung 92.7% | A549/ATCC NSCLC 101% | 786-0 renal 106% | COLO 205 colon 107%

CCN1C(=O)/C(=c2\sc3n(c2=O)NC2C(N=3)N(CC)C(=O)N2CC)c2ccccc21 (stereo not given)
inactive: NCI-H23 lung 38.5% | NCI-H226 lung 102% | NCI-H322M lung 47% | HOP-62 NSCLC 43.1% | NCI-H460 lung 18% | HOP-92 NSCLC 21.6% | NCI-H522 lung 15% | A549/ATCC NSCLC 38.9% | 786-0 renal 38.2% | COLO 205 colon 14.8%
